Source: PubChem (National Center for Advancing Translational Sciences (NCATS))
D2 PAM-1: Beta-Arrestin HTS for Positive Allosteric Modulators of the Human D2 Dopamine Receptor: Potentiators | D(2) dopamine receptor (Homo sapiens), P14416 | potentiation, % (test concentration not listed) | DiscoveRx D2 beta-arrestin cells, luminescence, 90 min; 100% = 57 uM dopamine signal | 0.23% of 360,000 active; in the data active = potentiation above about 50%; inconclusive = mostly about 30% to 49%
Target sequence (P14416 whole entry, looked up): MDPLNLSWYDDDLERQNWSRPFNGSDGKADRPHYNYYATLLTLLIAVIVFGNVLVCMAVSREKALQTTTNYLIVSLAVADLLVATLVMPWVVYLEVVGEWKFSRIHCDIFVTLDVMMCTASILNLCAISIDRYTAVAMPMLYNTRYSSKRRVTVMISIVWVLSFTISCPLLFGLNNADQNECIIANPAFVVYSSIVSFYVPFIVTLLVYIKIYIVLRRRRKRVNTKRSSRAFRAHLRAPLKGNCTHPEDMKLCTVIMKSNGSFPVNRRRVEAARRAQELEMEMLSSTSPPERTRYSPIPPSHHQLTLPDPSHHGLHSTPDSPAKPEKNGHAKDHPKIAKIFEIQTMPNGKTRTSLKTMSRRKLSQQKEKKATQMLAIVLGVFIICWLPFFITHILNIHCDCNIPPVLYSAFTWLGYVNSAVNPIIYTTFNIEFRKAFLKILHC
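PathHunter D2 cells, attached overnight at 37 deg C, received compound in DMSO plus dopamine at EC20 (50 nM final) for 90 min at 37 deg C. Beta-arrestin recruitment was read as luminescence after 1 h with detection reagent at ambient temperature.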
D2 PAM-2: HTS Assay for Positive Allosteric Modulators of the Human D2 Dopamine Receptor: Primary Screen for Potentiators. HEK293 T-REx D2, calcium flux, EC20 dopamine potentiation. 0.34% of 340,000 active. potentiation, % at 10 µM;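 active = potentiation over 3 SD above the plate norm, cut at about 30% in these data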; also: 0% is about no effect
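Primary screen. Calcium kinetics in induced HEK293 T-REx D2 cells: compound pre-addition 180 s, EC20 dopamine, 180 s more.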
D2 ag-1: Beta-Arrestin HTS for Positive Allosteric Modulators of the Human D2 Dopamine Receptor: Agonists; DiscoveRx PathHunter D2 beta-arrestin, luminescence, 90 min; 100% = 57 uM dopamine signal; D(2) dopamine receptor (Homo sapiens), P14416; AID 624465, 2012; activation, % (test concentration not listed); 0.084% of 360,000 active; in the data active = activation above about 40%; inconclusive = between about 15% and that limit
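DiscoveRx PathHunter D2 beta-arrestin cells (2,100/well) attached overnight, then compound-stimulated 90 min at 37 C in HBSS/10 mM HEPES/0.1% Tween-20 buffer; beta-galactosidase complementation read by luminescence after 1 h at ambient temperature. Dopamine 57 uM final (EC100) as control.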
D2 antagonist: HTS Assay for Allosteric Antagonists of the Human D2 Dopamine Receptor: Primary Screen for Antagonists; D(2) dopamine receptor (Homo sapiens), P14416; HEK293 TREx D2 cells, calcium flux, dopamine EC80; inhibition, % at 10 µM; 2% of 340,000 active; in the data active = inhibition above about 30%; inactive = below that, where a call was filed; also: 0% is about no effect
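Tetracycline-induced HEK293 T-REx cells expressing D2 force-coupled to calcium signalling were dye-loaded, exposed to compound for 180 s, then challenged with an EC80 of dopamine; calcium flux was followed kinetically for a further 180 s.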
D2 ag-2: HTS Assay for Allosteric Agonists of the Human D2 Dopamine Receptor: Primary Screen for Agonists; activation, % at 2 µM; HEK293 T-REx D2 cells, calcium flux agonist mode; 0.53% of 340,000 active; D(2) dopamine receptor (Homo sapiens), P14416; AID 485358, 2010;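 active = activation over 3 SD above normal in the single-dose calcium agonist read, cut at about 30% in these data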; also: 0% is about no effect
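Calcium-flux readout, 1 cycle/sec over 180 s following compound pin transfer, in inducible HEK293 Trex D2 cells (force-coupled); dopamine controls included. Positive calcium responses during this window marked compounds as potential agonists.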
Starred values were filed as active, the others as inactive; ? = inconclusive; / = no result shown. Rows were chosen to be rich in hits. Some 2.4% of all compounds tested hit in one or more screens of this group.

SMILES	D2 PAM-1	D2 PAM-2	D2 ag-1	D2 antagonist	D2 ag-2
COc1ccc(-c2nnc(SCCOc3ccccc3C)o2)cc1OC	/	6	/	/	-1
COc1ccc(OC)c(NC(=O)N2c3ccccc3Sc3ccccc32)c1	/	9	/	/	-1
CC(=O)Nc1ccc(/C=C2\Sc3ccccc3C2=O)cc1	56*	-9	?	23	3
CCn1c(SCc2ccc(OC)c(F)c2)nc2ccccc2c1=O	-1	33*	6	-17	3
CC(C)CCN1CCN(Cc2cccs2)CC1CCO (configuration not stated)	-18	-20	1	31*	14
Nc1nc(Nc2cccc(F)c2)nc(N2CCOCC2)c1[N+](=O)[O-]	-10	-12	4	-7	0
CC(=O)Nc1sc(N/N=C\c2ccco2)nc1-c1cccs1	78*	-10	?	9	1
Cc1nc(N2CCN(c3ccccn3)CC2)c2c(C)c(C(=O)N3CCN(c4cccc(Cl)c4)CC3)sc2n1	-5	31*	-1	26	2
COc1cc2c(cc1OC)C(COc1ccc3c(C)cc(=O)oc3c1)N(C(=O)c1cccc(C)c1)CC2 (configuration not stated)	/	-11	/	/	0
COc1cc(OC)cc(-c2nnc(SCC(=O)N(C(C)C)C(C)C)o2)c1	-4	0	-1	-1	1
COc1ccccc1NC(=O)Nc1cc(F)ccc1F	-4	-5	-2	32*	0
Cc1ccc(C(NC(=O)c2ccccc2S(C)(=O)=O)c2ccccc2)cc1 (configuration not stated)	-5	34*	-1	-17	-1
Cc1cccc(Cn2c(C)c(C)c3cc(C(=O)NCc4ccco4)ccc32)c1	/	2	/	/	0
CN(C(=O)c1cccnc1)c1nnc(-c2ccccn2)s1	-6	-3	-3	16	3
COC(=O)c1ccccc1NC(=O)CSc1nnc(-c2ccc(C)cc2)o1	/	31*	/	7	1
S=c1[nH]nc(-c2ccco2)n1Cc1ccccc1	-10	11	0	6	-2
CC(=O)Nc1c(C)nn(-c2ccccc2)c1N1CCC(C(=O)Nc2ccc(Cl)cc2C)CC1	/	-4	/	/	-1
Cc1csc(SCC(=O)Nc2cccc3nsnc23)n1	-4	4	0	33*	1
N#CCCn1cc(CNC2CCC(O)CC2)c2ccccc21 (configuration not stated)	-2	30*	-2	5	0
CCCSC1=C(C#N)C(c2ccc(OC)cc2)C2=C(CC(C)(C)CC2=O)N1 (configuration not stated)	-4	-6	-3	42*	0
CCCCNCCCOc1cc(Cl)ccc1Cl	-19	-19	-4	56*	0
c1ccc(-c2nccc(-c3ccc(-n4cnc5ccccc54)cc3)n2)cc1	-10	4	-3	-5	0
Nc1cccc(-c2cn3ccsc3n2)c1	/	8	/	/	2
CC1CCCN(CCOCCOc2ccc(Br)cc2Cl)C1 (configuration not stated)	-42	-27	0	52*	1
O=C(c1c(F)c(F)c(F)c(F)c1F)N1CCN(Cc2ccc3c(c2)OCO3)CC1	-16	/	-6	/	/
O=C(CCN1C(=O)CSc2ccccc21)Nc1ccc(OC(F)(F)F)cc1	-4	-17	-1	51*	0
CCC(C)NC(=O)Cn1c(=O)ccc2cc(S(=O)(=O)N3CCCC3)ccc21 (configuration not stated)	/	-5	/	/	-2
Cc1csc2nc(COC(=O)c3ccc(NC(=O)c4ccccc4Br)cc3)cc(=O)n12	/	3	/	/	2
COc1ccccc1C(=O)NCCn1cc(SCC(=O)Nc2ccccc2F)c2ccccc21	/	-5	/	/	0
O=C(Nc1cccnc1)c1ccc2snnc2c1	-13	6	2	35*	-1
